This note sets out measurements from the antibiotic and cytotoxicity screens of Wong et al. (2023).

The campaign covered roughly 39,000 compounds. About 1,500 (3.8%) were called active. Many of the other results were omitted from the sample, so actives are more common in it than they were.

For the assay, the system named is HSkMC (human skeletal muscle cells). Nature of the assay: cytotoxicity call (relative viability < 0.9). The conditions noted are these: 10 µM.
As to `C[C@@H]1CCCCO[C@@H](CN(C)S(=O)(=O)c2ccc(Cl)cc2)[C@@H](C)CN([C@@H](C)CO)C(=O)c2cc(NC(=O)Nc3cccc4ccccc34)ccc2O1`, the cytotoxicity call is “inactive”.

With `C[C@H]1CN([C@@H](C)CO)C(=O)Cc2cc(NS(=O)(=O)c3ccc(Cl)cc3)ccc2O[C@@H]1CN(C)Cc1ccc(Cl)c(Cl)c1`, the cytotoxicity call is “inactive”.

For the molecule `CNC[C@@H]1OCCCC[C@H](C)Oc2ccc(NS(=O)(=O)c3cn(C)cn3)cc2C(=O)N([C@@H](C)CO)C[C@H]1C`, the cytotoxicity call is “inactive”.

For `C[C@@H]1CCCCO[C@H](CN(C)Cc2ccc3c(c2)OCO3)[C@@H](C)CN([C@@H](C)CO)C(=O)c2cc(NC(=O)NC3CCCCC3)ccc2O1`, the cytotoxicity call was “inactive”.

As to `C[C@@H]1CCCCO[C@H](CN(C)Cc2ccc(C(F)(F)F)cc2)[C@@H](C)CN([C@@H](C)CO)C(=O)c2cc(NC(=O)C3CCCCC3)ccc2O1`, the cytotoxicity call was “inactive”.

Regarding `C[C@H](CO)N1C[C@H](C)[C@H](CN(C)Cc2ccc(Oc3ccccc3)cc2)Oc2ccc(NS(=O)(=O)c3ccc(F)cc3)cc2CC1=O`, the cytotoxicity call was “active”.

Regarding `Cc1ccc(S(=O)(=O)Nc2ccc3c(c2)C(=O)N([C@H](C)CO)C[C@H](C)[C@H](CN(C)S(C)(=O)=O)OCCCC[C@@H](C)O3)cc1`, the cytotoxicity call was “inactive”.

For `C[C@H]1CN([C@@H](C)CO)C(=O)c2cc(NS(=O)(=O)c3ccc(F)cc3)ccc2O[C@H]1CN(C)Cc1ccc(Cl)c(Cl)c1`, the cytotoxicity call was “inactive”.

Turning to `CC1(C)C(=O)NCCN1C(=O)c1ccco1`, the cytotoxicity call was “inactive”.

On to `C[C@H](CO)N1C[C@H](C)[C@@H](CN(C)Cc2ccc(Oc3ccccc3)cc2)Oc2ccc(NC(=O)Nc3ccccc3)cc2C1=O`, for which the cytotoxicity call was “inactive”.

As to `COc1cccc(C#Cc2cnc3c(c2)C(=O)N([C@@H](C)CO)C[C@H](C)[C@@H](CN(C)C(=O)C2CCC2)O3)c1`, the cytotoxicity call is “inactive”.

Turning to `C[C@H](NC(=O)C[C@@H]1C[C@@H]2c3cc(NC(=O)Nc4ccc(C(F)(F)F)cc4)ccc3O[C@@H]2[C@@H](CO)O1)c1ccccc1`, the cytotoxicity call is “inactive”.

Take `CC(C)CC#Cc1cnc2c(c1)C(=O)N([C@@H](C)CO)C[C@@H](C)[C@@H](CN(C)S(=O)(=O)c1cn(C)cn1)O2`: the cytotoxicity call is “inactive”.

Consider `C[C@@H]1CN([C@@H](C)CO)C(=O)c2cc(NS(C)(=O)=O)ccc2O[C@@H]1CN(C)C(=O)Nc1ccc(C(F)(F)F)cc1`, for which the cytotoxicity call is “inactive”.

Turning to `C[C@H]1CN([C@@H](C)CO)C(=O)c2cccc(NC(=O)Nc3cccc4ccccc34)c2O[C@H]1CN(C)Cc1ccc(Oc2ccccc2)cc1`, the cytotoxicity call is “inactive”.

As to `C[C@@H]1CCCCO[C@H](CN(C)C(=O)CCC(F)(F)F)[C@@H](C)CN([C@H](C)CO)C(=O)c2cc(NC(=O)Cc3ccccc3)ccc2O1`, the cytotoxicity call was “inactive”.

With `Cc1ccc(S(=O)(=O)Nc2ccc3c(c2)C(=O)N([C@@H](C)CO)C[C@H](C)[C@@H](CN(C)Cc2ccc(-c4ccccc4)cc2)O3)cc1`, the cytotoxicity call is “inactive”.

On to `C[C@@H]1CN([C@H](C)CO)C(=O)c2cc(NC(=O)Nc3ccccc3)ccc2O[C@H]1CN(C)C(=O)Nc1cccc2ccccc12`, for which the cytotoxicity call was “inactive”.

For the molecule `CC(=O)O[C@H](C[C@H](O)C(C)(O)CCC=C(C)C)/C(C)=C/COC[C@@H](O)[C@@H](O)[C@@H](O)[C@@H](O)CO` (stereo not given in full), the cytotoxicity call is “inactive”.

As for `C[C@H]1CN([C@@H](C)CO)C(=O)c2cc(C3=CCCCC3)cnc2O[C@H]1CN(C)C(=O)CN1CCOCC1`, the cytotoxicity call is “inactive”.

Turning to `Cc1ccc(S(=O)(=O)N(C)C[C@H]2Oc3ccc(NS(=O)(=O)c4ccc(F)cc4)cc3C(=O)N([C@@H](C)CO)C[C@H]2C)cc1`, the cytotoxicity call is “inactive”.

As for `O=C(C[C@@H]1CC[C@@H]2[C@H](COC[C@@H](O)CN2S(=O)(=O)c2cccc(Cl)c2)O1)NCc1ccncn1`, the cytotoxicity call is “inactive”.

`Cc1ccc(S(=O)(=O)N(C)C[C@H]2Oc3ccc(NC(=O)Nc4ccc(C(F)(F)F)cc4)cc3CC(=O)N([C@@H](C)CO)C[C@@H]2C)cc1`: the cytotoxicity call was “inactive”.

Take `C[C@@H]1CN([C@@H](C)CO)C(=O)c2cc(NS(=O)(=O)c3cccs3)ccc2O[C@@H](C)CCCCO[C@H]1CN(C)Cc1ccccc1`: the cytotoxicity call is “inactive”.

As for `NC(=O)CCN1C(=O)c2ccccc2C1=O`, the cytotoxicity call is “inactive”.

For `C[C@@H]1CN([C@@H](C)CO)C(=O)c2cc(NC(=O)Nc3ccccc3)ccc2O[C@@H](C)CCCCO[C@@H]1CN(C)Cc1ccncc1`, the cytotoxicity call is “inactive”.

Regarding `COc1cccc(S(=O)(=O)N2C[C@H](O)COC[C@H]3O[C@H](CC(=O)N4CCN(C)CC4)CC[C@@H]32)c1`, the cytotoxicity call was “inactive”.

Turning to `CSCC[C@H](NC(=O)[C@H](Cc1ccc(OS(=O)(=O)O)cc1)NC(=O)[C@@H](N)CC(=O)O)C(=O)NCC(=O)N[C@@H](Cc1c[nH]c2ccccc12)C(=O)N[C@@H](CCSC)C(=O)N[C@@H](CC(=O)O)C(=O)N[C@@H](Cc1ccccc1)C(N)=O`, the cytotoxicity call is “active”.

For the molecule `C[C@H](CO)N1C[C@H](C)[C@H](CN(C)Cc2ccc(C(F)(F)F)cc2)Oc2ccc(NS(=O)(=O)c3ccc(Cl)cc3)cc2CC1=O`, the cytotoxicity call is “active”.

As to `C[C@@H]1CCCCO[C@@H](CN(C)C(=O)CCCN(C)C)[C@@H](C)CN([C@H](C)CO)C(=O)c2cc(NC(=O)Nc3ccc(C(F)(F)F)cc3)ccc2O1`, the cytotoxicity call is “inactive”.

As to `CN1CCN(C(=O)C[C@H]2CC[C@H](NC(=O)c3ccc4c(c3)OCO4)[C@H](CO)O2)CC1`, the cytotoxicity call is “inactive”.

As to `COc1ccc(NC(=O)Nc2cccc3c2O[C@@H](CN(C)Cc2ccc(Oc4ccccc4)cc2)[C@@H](C)CN([C@H](C)CO)C3=O)cc1`, the cytotoxicity call is “active”.

Regarding `Cc1noc(C)c1S(=O)(=O)Nc1ccc2c(c1)CC(=O)N([C@H](C)CO)C[C@H](C)[C@H](CN(C)Cc1ccc3c(c1)OCO3)O2`, the cytotoxicity call is “inactive”.

As for `Cc1cc(C(=O)Nc2cccc3c2O[C@@H](CN(C)C(=O)Nc2ccccc2)[C@@H](C)CN([C@@H](C)CO)C3=O)n(C)n1`, the cytotoxicity call is “inactive”.

Consider `C[C@H]1CC=CC[C@@H](c2ccc3c(c2)OCO3)NC(=O)[C@H](Cc2ccccc2)N(C)C(=O)c2ccccc2O1`, for which the cytotoxicity call is “inactive”.

`C=CCON1C(=O)[C@@H]2[C@@H](C1=O)[C@@H]1C=C[C@@H]2O1`: the cytotoxicity call is “inactive”.

In the case of `C[C@@H]1CN([C@@H](C)CO)C(=O)c2cccc(NC(=O)NC3CCCCC3)c2O[C@@H]1CN(C)C(=O)Nc1ccc(C(F)(F)F)cc1`, the cytotoxicity call was “active”.

Regarding `Cc1ccc(S(=O)(=O)Nc2ccc3c(c2)C(=O)N([C@@H](C)CO)C[C@H](C)[C@@H](CN(C)Cc2ccc(Cl)c(Cl)c2)OCCCC[C@@H](C)O3)cc1`, the cytotoxicity call is “active”.

Regarding `Cc1cc(-c2cc(OC(=O)c3ccccc3)ccc2Cl)cc2nnc(Nc3ccc(OCCN4CCCC4)cc3)nc12`, the cytotoxicity call was “active”.

As to `O=S(=O)(N1CCOCC1)n1nnc2ccccc21`, the cytotoxicity call was “inactive”.
